# Measured values published in paper PMC5540273 (PLoS ONE, 2017).
# Legend:
# Settings in all cases: concentration: 1 μM, replicates: in singlicate; n = 1
# DDR2 = test system: DDR2
# DLK = test system: T1, DLK
# T1 construct: gene MAP3K12
# DMPK2 = test system: T2, DMPK2
# T2 construct: gene CDC42BPG
# DMPK = test system: DMPK
# DRAK1 = test system: T3, DRAK1
# T3 construct: gene STK17A
# DRAK2 = test system: T4, DRAK2
# T4 construct: gene STK17B
# DYRK1A = test system: DYRK1A
# DYRK1B = test system: DYRK1B
# DYRK2 = test system: DYRK2
# EGFR = test system: EGFR
# 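Also: KINOMEscan kinase panel screen.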
Compound,%Inh (DDR2) [%],%Inh (DLK) [%],%Inh (DMPK2) [%],%Inh (DMPK) [%],%Inh (DRAK1) [%],%Inh (DRAK2) [%],%Inh (DYRK1A) [%],%Inh (DYRK1B) [%],%Inh (DYRK2) [%],%Inh (EGFR) [%]
O=C(c1ccc(-c2cc(-c3c[nH]nc3-c3ccccn3)ccn2)cc1)N1CCCC1 [GW792479],24,0,0,0,0,10,0,0,0,27
CCn1c(-c2ccncc2)nc2cnccc21 [SB-735216],7,0,0,0,0,2,4,2,17,0
CCc1nc(-c2cccc(N(C)S(=O)(=O)c3ccccc3)c2)c(-c2ccnc(Nc3ccc(N4CCN(C(C)=O)CC4)nc3)n2)s1 [GSK1645895],5,0,22,0,3,0,0,0,29,79
CSc1nn2c(=O)cc(N3CCOCC3)nc2n1Cc1cccc(Cl)c1Cl [GSK2347225],0,100,16,12,4,0,19,23,8,39
CNc1nccc(-c2c(-c3ccc(F)cc3)ncn2CCCN2CCOCC2)n1 [SB-222516],0,1,93,7,12,15,6,48,15,10
Cn1ccc2ncnc(Nc3ccc(Oc4cccc(Cl)c4)c(Cl)c3)c21,4,0,5,0,4,1,22,55,33,100
Cc1ccc(C)c(NC(=O)NCCNc2ccnc(Nc3ccc(F)cc3)n2)c1 [GSK1379878],15,38,0,0,5,3,0,1,3,10
Nc1nc(-c2cccnc2)c(-c2ccnc3ccccc23)s1 [GW684083],43,60,0,0,32,0,20,0,9,0
Clc1cccc(-c2nc(Nc3ccncc3)c3ccccc3n2)c1 [GW873004],32,0,84,4,0,10,12,57,7,10
Nc1nc(-c2ccccn2)c(-c2ccnc3ccccc23)s1 [GW548057],33,45,10,0,0,3,1,0,9,16
Oc1ccc2ncnc(Nc3ccc(OCc4ccccc4)cc3)c2c1 [GI262866],7,11,0,0,0,0,16,0,18,100
Cl.O=S(=O)(c1cccc(F)c1)c1ccc(Nc2ncnc3cc(Br)sc23)cc1Cl [GSK306886],0,0,15,0,9,0,7,0,14,99.2
Fc1cccc(COc2ccc(Nc3ncnc4sc(-c5ccc[nH]5)cc34)cc2Cl)c1 [GW707818],21,40,0,0,3,0,0,38,8,100
Fc1cccc(COc2ccc(Nc3ncnc4nn5ccccc5c34)cc2Cl)c1 [GW689066],37,52,0,0,87,0,8,0,0,
FC(F)(F)c1ccc(-c2cc(-c3c[nH]nc3-c3ccccn3)ccn2)cc1 [GW599550],17,41,0,4,10,0,10,23,0,18
Clc1cc(Nc2ncnc3cc[nH]c23)ccc1OCc1ccccn1,0,40,0,9,48,20,0,17,17,99.9
Cc1cccc(-c2nc(Nc3ccc4[nH]nnc4c3)c3ccccc3n2)n1 [GW867587],37,0,0,0,0,0,0,0,26,0

Compound,%Inh (DDR2) [%],%Inh (DLK) [%],%Inh (DMPK2) [%],%Inh (DMPK) [%],%Inh (DRAK1) [%],%Inh (DRAK2) [%],%Inh (DYRK1A) [%],%Inh (DYRK1B) [%],%Inh (DYRK2) [%],%Inh (EGFR) [%]
Cl.c1ccc(Cn2ncc3cc(Nc4ncnc5ccccc45)ccc32)cc1 [GW273749],0,12,61,0,79,0,16,8,16,100
CCC(CC)(CC)n1cnc2c(N)ncnc21 [SKF-97620],24,0,0,7,7,25,0,0,20,0
CNc1nccc(-c2c(-c3ccc(F)cc3)ncn2C2CCN(C)CC2)n1 [SB-222903],58,0,21,1,0,0,0,0,0,8
COc1ccc(Nc2nccc(N3CCC(NC(=O)c4cccc(NC(C)=O)c4)C3)n2)cc1 (stereo not drawn) [GSK1379732],41,33,0,13,24,0,8,87,7,16
Nc1n[nH]c2nnc(-c3ccccc3)cc12 [SB-517389],7,0,0,0,0,0,72,92.4,57,34
Cl.Cn1ccc(-c2cccc(Nc3ccnc4cc(-c5nccs5)ccc34)c2)n1 [GW525701],33,37,0,0,8,10,12,16,0,11
Cn1ccc2ncnc(Oc3ccc(NC(=O)Nc4cccnc4)c(Cl)c3)c21,90.7,0,0,0,8,2,0,33,14,20
NC(=O)c1sc(-n2cnc3ccccc32)cc1OCc1ccccc1F [GSK1024306],25,38,0,0,4,0,4,0,17,84
CC(C)N1CCC(n2cnc(-c3ccc(F)cc3)c2-c2ccnc(N)n2)CC1 [SB-223132],38,0,11,0,7,7,0,5,0,10
COc1ccc(-c2oc3ncnc(N)c3c2-c2ccc(OC)cc2)cc1 [SB-589132],70,52,2,0,4,0,15,0,18,0
COC(=O)c1cccc(NC(=O)NCCNc2ccnc(Nc3ccc(F)cc3)n2)c1 [GSK1379883],17,31,8,0,0,0,0,14,5,3
O=c1cc(N2CCOCC2)nc2n(Cc3cccc(Cl)c3)ccn12 [GSK2296823],0,0,0,0,0,0,28,0,9,20
CSc1ccc(NC2=C(c3ccccc3Cl)C(=O)NC2=O)cc1 [SB-342411],0,0,0,0,0,0,67,78,3,18
Cn1cc(-c2ccc3c(c2)CCN3C(=O)Cc2cccc(C(F)(F)F)c2)c2c(N)ncnc21 [GSK2606414],74,23,0,30,3,0,16,0,27,20
CCCc1ccc(S(=O)(=O)NC2CCN(c3ccnc(Nc4ccc(OC)cc4)n3)C2)cc1 (stereo not drawn) [GSK1379737],34,28,94.7,0,0,0,19,8,0,32
O=C(NCCCN1CCCC1=O)c1cnc(NCc2cc(Cl)ccc2Cl)nc1NC1CCNCC1,0,0,0,0,0,16,0,0,0,20
CS(=O)(=O)CCNCc1nc(-c2ccc3ncnc(Nc4ccc(OCc5cccc(F)c5)c(Cl)c4)c3c2)cs1.Cl [GW583340],20,2,0,0,7,17,12,20,16,99.9
